Bioassay records from PubChem.
ATXN2 expr inh: reduces ATXN2 reporter expression in HEK-293 cells. HEK-293 ATXN2-luciferase reporter, luminescence, 24 h. Potency, µM (top dose mostly 57 µM), for the others: top-dose activity change, negative = inhibition, most hits filed as inhibitors. hit rate 0.72% among 360,000; note: potency is the fitted concentration of half-maximal effect; % is set by controls: 0 for no effect and ±100 for the full control effect; nearly all actives have a fitted effect of over 55% in size
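qHTS (up to 57 uM final) was run with 24 h compound exposure of reporter cells at 37 °C. Each well was multiplexed: SteadyGlo luminescence measured ATXN2-luciferase expression after a fluorogenic Gly-Phe-AFC viability readout (25 uM final).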
Integrin act MD: integrin-mediated muscular dystrophy alleviation activation | alpha7betagal myoblasts, beta-gal FDG fluorescence, 48 h | Potency, µM (highest dose often 38.3 µM), without a hit: at the top dose activation, most hits filed as activators | hit rate 0.064% among 350,000 | AID 624291;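 note: potency is the fitted concentration of half-maximal effect; 100% = response of the positive control SU9516; nearly all actives have a fitted effect of over 60% in size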
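Alpha7betagal+/- myoblasts (passage 13) were plated 16-24 hr, then exposed to compounds (1:260 dilution of DMSO stock) for 48 hours at 37C. After MPER lysis, β-galactosidase reporter activity was read as FDG fluorescence (ex 480/em 540) after 30 minutes.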
IL1B secr inh: inhibitors of inflammasome signaling (IL-1 beta secretion). THP-1 LPS/ATP IL-1B secretion, AlphaLISA, 16 h; hits give low values. activity change, % at 57.5 µM. hit rate 4.7% among 360,000. AID 743279; in the data active = activity change below about -50%; inconclusive = mostly about -30% to -49%; note: % is set by controls: 0 for no effect and ±100 for the full control effect
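THP-1 cells pretreated 1 hr with compounds (up to 57.5 uM final), then stimulated with LPS (250 ng/mL final) plus ATP (1.25 mM final); secreted IL-1B measured by AlphaLISA after 16 hr, decreased signal indicating inhibition.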
D3 antag: D3 dopamine receptor (human) antagonism | P35462 | D3R cells, DiscoveRx beta-arrestin luminescence, antagonist mode; hits give low values | hit rate 2.5% among 360,000 | max response, negative = inhibition, %; in the data active = max response below about -50%; inconclusive = no clear call, values can overlap the other calls; note: % is set by controls: 0 for no effect and ±100 for the full control effect
Target sequence (P35462 whole entry, looked up): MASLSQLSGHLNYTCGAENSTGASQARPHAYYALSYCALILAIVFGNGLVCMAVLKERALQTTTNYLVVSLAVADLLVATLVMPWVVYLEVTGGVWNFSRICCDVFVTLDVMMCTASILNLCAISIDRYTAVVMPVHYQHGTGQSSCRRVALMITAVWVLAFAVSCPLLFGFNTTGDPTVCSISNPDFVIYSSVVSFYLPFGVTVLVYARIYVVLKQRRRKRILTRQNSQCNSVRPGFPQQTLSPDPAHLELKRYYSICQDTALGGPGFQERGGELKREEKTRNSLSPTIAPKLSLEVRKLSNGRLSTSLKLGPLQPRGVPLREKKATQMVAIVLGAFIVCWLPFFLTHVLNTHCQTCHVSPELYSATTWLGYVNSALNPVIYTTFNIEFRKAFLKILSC
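Cells expressing the human receptor were seeded at 1500 cells/well, incubated overnight at 37 degrees C in 5% CO2, then exposed to library compounds with dopamine controls for 90 minutes at 37 degrees C before luminescent detection.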
DRD3 agonist: D3 dopamine receptor (human) agonism; P35462; D3R DiscoveRx beta-arrestin cells, luminescence, 90 min; max activation, %; hit rate 0.58% among 410,000; in the data active = max activation above about 30%; note: 0% is about no effect
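Agonist mode: compounds and dopamine controls were applied to plated cells for 90 min at 37 degrees C after an overnight attachment at 1500 cells/well. Luminescent read-out followed 30 - 60 minutes at room temperature with DiscoveRx detection reagent.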
S2 tox: reduces viability in counter-screen for ATXN expression inhibitors; S2 cells (HEK-293 line with an ATXN2-luciferase reporter) viability, CellTiter-Fluor protease fluorescence, 24 h; Potency, µM (titrated, usually from 56.7 µM), usual class: cytotoxic; hit rate 0.49% among 400,000; AID 651635; note: potency is the fitted concentration of half-maximal effect; nearly all actives have a fitted effect of over 40% in size
Numbers without * were called inactive; [ ] = dose if it differs, or a comment. A selection: hits, their analogues and other compounds. The true share with any hit is near 7%. Unless noted, calls come from the whole dose curve; as a rule, active = well fitted curve in the direction sought with a large enough effect; inconclusive = small, poorly fitted or top-dose-only effect, or another doubt; inactive = no such curve, though single readings can be large; an effect the other way counts as inactive or inconclusive.

What do the screens show for `COc1ccc2oc(-c3ccco3)cc(=O)c2c1`?
ATXN2 expr inh: 8%; Integrin act MD: -29%; IL1B secr inh: -62*; D3 antag: -7; DRD3 agonist: 1; S2 tox: inactive

How did CCn1nc(C(=O)OCC(=O)NCC(C)C)c2ccccc2c1=O do in these assays?
ATXN2 expr inh: -16%; Integrin act MD: 8%; IL1B secr inh: 12; D3 antag: -1; DRD3 agonist: 10; S2 tox: inactive

What do the screens show for `Nc1c2c(nc3ccn(-c4ccccc4)c(=O)c13)CCCCC2`?
ATXN2 expr inh: -6%; Integrin act MD: 33%; IL1B secr inh: -58*; D3 antag: -26; DRD3 agonist: -9; S2 tox: inactive

Results for CCc1ccccc1N1CCN(S(=O)(=O)c2ccc(F)c(C)c2)CC1 ?
ATXN2 expr inh: -23%; Integrin act MD: 29%; IL1B secr inh: -10; D3 antag: -26; DRD3 agonist: -3; S2 tox: inactive

Results for COc1ccccc1-c1ccccc1C1=CC(=O)CC(C)(C)C1=O ?
ATXN2 expr inh: -1%; Integrin act MD: -10%; IL1B secr inh: 3; D3 antag: 9; DRD3 agonist: 4; S2 tox: inactive

What do the screens show for `Cc1ccc(OCCCNC2CCCC2)cc1`?
Integrin act MD: -13%; IL1B secr inh: -11; D3 antag: -14; DRD3 agonist: -2; S2 tox: inactive

What do the screens show for `O=C(NCCN1CCC(n2c(=O)[nH]c3ccccc32)CC1)c1cccc(F)c1`?
ATXN2 expr inh: 5%; IL1B secr inh: -74*; D3 antag: -105*; DRD3 agonist: -19; S2 tox: inactive

Results for COC1(OC)N=C(N)C2(C#N)C(c3ccc(C)cc3)C12C#N (centres undefined) ?
ATXN2 expr inh: -6%; Integrin act MD: -3%; IL1B secr inh: 5; D3 antag: inconclusive; DRD3 agonist: -2; S2 tox: inactive

How did C=CCOc1ccc(CNc2nccs2)cc1OCC do in these assays?
ATXN2 expr inh: 0%; Integrin act MD: 20%; IL1B secr inh: -5; D3 antag: -54*; DRD3 agonist: 8; S2 tox: inactive

What do the screens show for `COc1ccc(/C(N)=N/OC(=O)c2c(-c3ccccc3Cl)noc2C)cc1OC`?
ATXN2 expr inh: inconclusive; Integrin act MD: -13%; IL1B secr inh: -91*; D3 antag: 37; DRD3 agonist: 27; S2 tox: inactive

Results for O=C(c1cccs1)N1CCC(N2CCN(c3ccccc3)CC2)CC1 ?
ATXN2 expr inh: -2%; Integrin act MD: -2%; IL1B secr inh: 1; D3 antag: inconclusive; DRD3 agonist: 47*; S2 tox: inactive

Results for O=c1[nH][nH]c(C(F)(F)F)c1C=NCc1ccc(Cl)cc1 ?
ATXN2 expr inh: -9%; Integrin act MD: -23%; IL1B secr inh: 0; D3 antag: -84*; DRD3 agonist: -3; S2 tox: inactive

How did CCOc1ccc(C2C(C(=O)Nc3ccccc3)=C(C)Nc3nc(-c4ccccc4Cl)nn32)cc1OC (centres undefined) do in these assays?
ATXN2 expr inh: -8%; DRD3 agonist: -5; S2 tox: inactive

What do the screens show for `COc1ccccc1N1CCN(CCC(=O)Nc2ccc(F)cc2)CC1`?
ATXN2 expr inh: -11%; Integrin act MD: 17%; IL1B secr inh: -8; D3 antag: -98*; DRD3 agonist: -18; S2 tox: inactive

How did CCc1cc2ccc(C)cc2nc1SCC(=O)c1ccc(NC(C)=O)cc1 do in these assays?
ATXN2 expr inh: 2%; Integrin act MD: -30%; IL1B secr inh: -61*; D3 antag: 10; DRD3 agonist: 15; S2 tox: inactive

Results for Nc1c(Cl)ncnc1N/N=C/c1ccccn1 ?
ATXN2 expr inh: inconclusive; Integrin act MD: -43%; IL1B secr inh: -83*; D3 antag: -18; DRD3 agonist: 4; S2 tox: 13µM*

What do the screens show for `C/C(=N\O)c1sc(-c2ccccc2)nc1C`?
Integrin act MD: -7%; IL1B secr inh: 28; D3 antag: 10; DRD3 agonist: 2; S2 tox: inconclusive

How did CC(=O)[C@@]1(O)Cc2c(O)c3c(c(O)c2[C@H](O[C@H]2C[C@H](N)[C@H](O)[C@H](C)O2)C1)C(=O)c1ccccc1C3=O do in these assays?
ATXN2 expr inh: -74%; S2 tox: inconclusive

How did O=C(Nc1cccc(C(F)(F)F)c1)c1cc(-c2ccc(Cl)cc2)on1 do in these assays?
ATXN2 expr inh: -8%; DRD3 agonist: -5; S2 tox: inactive

How did COC(=O)CN1C(=O)[C@@H]2[C@H](C1=O)[C@@H]1CC(C(=O)OC)=C[C@@H](C(=O)OC)[C@@H]3C1=C(C(=O)[C@]3(C)NC(=O)c1ccccc1)[C@@H]2C do in these assays?
ATXN2 expr inh: 8%; Integrin act MD: 18%; IL1B secr inh: 2; D3 antag: 12; DRD3 agonist: 2; S2 tox: inactive

Results for CO[C@H]1C[C@@H]2CC[C@@H](C)[C@@](O)(O2)C(=O)C(=O)N2CCCC[C@@H]2C(=O)O[C@H]([C@H](C)C[C@@H]2CC[C@H](OP(C)(C)=O)[C@H](OC)C2)CC(=O)[C@H](C)C=C(C)[C@@H](O)[C@@H](OC)C(=O)[C@H](C)C[C@H](C)C=CC=CC=C1C ?
ATXN2 expr inh: 4%

How did CCN1CCCC1CNC(=O)c1cc(N)ccc1OC (centres undefined) do in these assays?
ATXN2 expr inh: 0%; Integrin act MD: -10%; IL1B secr inh: -25; D3 antag: -52*; DRD3 agonist: -16; S2 tox: inactive

How did COc1ccc(Nc2ccc(C(N)=O)cc2[N+](=O)[O-])cc1 do in these assays?
Integrin act MD: -10%; IL1B secr inh: -61*; D3 antag: -14; DRD3 agonist: 2; S2 tox: inactive

What do the screens show for `COc1ccc2sc(-c3ccc(N(C)C)cc3)c(C#CCCO)c2c1`?
ATXN2 expr inh: -8%; Integrin act MD: -16%; IL1B secr inh: -9; D3 antag: 122; DRD3 agonist: 32*; S2 tox: inactive

How did CS(=O)(=O)N(CC(=O)N1CCCCCC1)Cc1ccc(Cl)cc1 do in these assays?
ATXN2 expr inh: -16%; Integrin act MD: -6%; IL1B secr inh: -3; D3 antag: -78*; DRD3 agonist: -3; S2 tox: inactive

What do the screens show for `N#Cc1c(N)nc(SCC(=O)OCc2ccccc2)c(C#N)c1-c1ccco1`?
ATXN2 expr inh: -1%; Integrin act MD: 5%; IL1B secr inh: 15; D3 antag: -11; DRD3 agonist: 3; S2 tox: inactive

Results for C=CCC[C@H](Cc1ccc(F)cc1)C(=O)OC[C@@H](C)NC(=O)[C@H](CC=C)CC(=O)N(CCO)Cc1ccccc1 ?
ATXN2 expr inh: inconclusive; Integrin act MD: -27%; IL1B secr inh: 0; D3 antag: 16; DRD3 agonist: 12; S2 tox: inconclusive
